Compounds with a hit are over-represented: about 3% of the library has one in this group of screens.
KKLEB tox = counter-screen for CF NF-kB inhibitors: cytotoxicity; KKLEB CF airway cells viability, ATPlite luminescence, overnight; active compounds read low; cells stimulated with P. aeruginosa culture filtrate; 360,000 compounds, 0.36% hits; activity change (cytotoxicity), % at 5 µM;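 active = corrected activity change at or below -50% at 5 µM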
CF NFkB block = cystic fibrosis NF-kB activation inhibition; AID 588850; inhibition, % at 5 µM; 360,000 compounds, 0.86% hits; KKLEB NF-kB-GFP reporter, PAF-induced, GFP fluorescence overnight;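 active = at least 50% inhibition at 5 µM, scaled per plate between neutral and stimulator controls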;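 note: PAF is a Pseudomonas aeruginosa culture filtrate used as stimulus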
HIF-2a inh = HIF-2a inhibition. 786-0 RCC cells HIF-2a reporter, luciferase luminescence, overnight. inhibition, % at 18.8 µM. 360,000 compounds, 0.72% hits. AID 624352;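 active = inhibition of the luminescence signal of 40% or more relative to plate controls, in a single-dose primary screen at 18.75 µM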
TRPM1 prom inh = MITF TRPM1 promoter inhibition in SK-MEL-5 cells | 330,000 compounds, 0.83% hits | inhibition, % at 12.5 µM | AID 488899 | SK-MEL-5 TRPM1 promoter luciferase, 24 h;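 active = mean inhibition across replicates of 60% or more, whatever share of single replicates reaches that level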
ABHD5 PLIN5 PPI = blocks binding of human ABHD5 to perilipin-5; Q00G26+Q8WTS1; Split G. princeps luciferase complementation, luminescence, 4 h; inhibition, % at 4 µM; 360,000 compounds, 0.78% hits; AID 602281;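 active = inhibition above the mean inhibition across every tested compound plus 3 SD, cut at about 22% in these data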
Peg3 prom inh = inhibitors of Peg3 promoter. HeLa PEG-Prom luciferase reporter, luminescence, overnight. inhibition, % at 20 µM. 360,000 compounds, 1.7% hits;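 active = inhibition of at least 50% at 20 µM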
CF NFkB inh conf = confirmation of cystic fibrosis induced NF-kB inhibitors; shares compounds with CF NFkB block; KKLEB CF airway cells, PAF-induced NF-kB-GFP fluorescence, overnight; inhibition, % at 5 µM; 1,300 compounds, 64% hits; in the data active = inhibition above about 40%;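 note: stimulus PAF is a Pseudomonas aeruginosa filtrate and not platelet activating factor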
ABHD5-PLIN5 conf = confirmation of human ABHD5-PLIN5 interaction inhibitors. shares compounds with ABHD5 PLIN5 PPI. biochemical ABHD5-PLIN5 interaction, luminescence. inhibition, % at 4 µM. 2,200 compounds, 67% hits; in the data active = inhibition above about 23%
HNF4 split-luc = counter-screen for ABHD5-PLIN5 inhibitors: HNF4 split-luciferase. shares compounds with ABHD5 PLIN5 PPI. HNF4 dimerization, luminescence, biochemical. inhibition, % at 4 µM. 2,200 compounds, 77% hits. AID 651674;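 active = mean inhibition across replicate wells exceeding the computed hit threshold, cut at about 13% in these data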;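 note: light from luciferase halves that rejoin when HNF4 fusion proteins dimerize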
Target sequence (P41235 whole entry, looked up, the tested form may be a part): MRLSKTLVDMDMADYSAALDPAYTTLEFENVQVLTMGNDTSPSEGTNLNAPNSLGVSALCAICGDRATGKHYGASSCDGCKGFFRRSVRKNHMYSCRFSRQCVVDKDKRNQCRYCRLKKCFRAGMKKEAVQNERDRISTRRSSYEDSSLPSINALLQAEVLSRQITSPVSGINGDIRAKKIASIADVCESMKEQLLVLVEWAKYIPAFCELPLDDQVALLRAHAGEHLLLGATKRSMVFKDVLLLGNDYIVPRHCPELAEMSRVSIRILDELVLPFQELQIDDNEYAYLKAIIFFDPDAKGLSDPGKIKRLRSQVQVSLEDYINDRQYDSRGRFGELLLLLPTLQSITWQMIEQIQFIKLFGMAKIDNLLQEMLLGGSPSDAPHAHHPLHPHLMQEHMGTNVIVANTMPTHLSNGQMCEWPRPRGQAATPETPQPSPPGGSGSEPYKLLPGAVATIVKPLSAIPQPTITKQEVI
Numbers stand for hits; i = inactive; nt = no result given.

SMILES | KKLEB tox | CF NFkB block | HIF-2a inh | TRPM1 prom inh | ABHD5 PLIN5 PPI | Peg3 prom inh | CF NFkB inh conf | ABHD5-PLIN5 conf | HNF4 split-luc
CCOC(=O)/C(=C\c1cccc(O)c1)c1nc2sc(C)c(C)c2c(=O)[nH]1 | i | 74.5 | 94.8 | i | 52.8 | 115.3 | i | 84.7 | 79.8
CCCC[C@@H]1CC2=C(C(=O)OC(C)(C)O2)[C@@H](c2ccc(F)cc2)O1 | nt | nt | i | nt | i | nt | nt | nt | nt
Cc1ccc2cc(C#N)c(NCc3ccco3)nc2c1 | i | i | i | i | 23.9 | i | nt | 46.2 | 61.4
CC(OC(=O)/C=C/c1cccs1)C(=O)Nc1ccc(S(N)(=O)=O)cc1 (stereo not given) | i | i | i | i | i | i | nt | nt | nt
COc1ccccc1CN(C)C[C@H]1OCc2cnnn2CCCC(=O)N([C@H](C)CO)C[C@@H]1C | i | i | i | nt | i | i | nt | nt | nt
C=CC(=O)N1c2ccccc2Sc2ccc(NC(=O)OCC)cc21 | i | 79.9 | i | i | 30.4 | 94.8 | i | 61.5 | 29.4
COc1cc(-c2nnc(NC(=O)CCS(=O)(=O)c3ccc(F)cc3)o2)cc(OC)c1OC | i | 54.1 | i | i | i | i | i | nt | nt
C[C@@H](NC(=O)c1coc(=O)c(Br)c1)c1ccccc1 | i | 73.8 | i | i | i | 98.9 | 60.1 | nt | nt
CCc1ccc(-c2nc(SCC(=O)c3c(N)n(C4CC4)c(=O)[nH]c3=O)n[nH]2)cc1 | i | i | i | i | i | i | nt | nt | nt
COC(=O)c1ccc2nc(-c3ccc(F)cc3)c(Cc3ccc(OC)cc3C)n2c1 | i | i | i | nt | i | i | nt | nt | nt
C#CCOCCOCCOCCNc1nc(N2CCN(C(=O)CCCCCCCCCCNC(=O)[C@@H](CCC(=O)O)n3cc(CCCCCN)nn3)CC2)nc(N2CCN(C(=O)CCCCCCCCCCNC(=O)[C@H](CCCCN)n3cc(C[C@@H](C)CC)nn3)CC2)n1 | i | i | i | i | 41.2 | i | nt | i | i
CC(=O)OCC[C@H](NS(=O)(=O)OCC(Cl)(Cl)Cl)c1ccccc1 | i | i | i | i | i | i | nt | nt | nt
COc1ccc(CN(CC2CCC(C(=O)O)CC2)C(=S)Nc2cc(Cl)ccc2OC)cc1 (stereo not given) | i | i | i | i | i | i | nt | nt | nt
C[C@H](NC(=O)c1ccccc1)C(=O)N1CCC2(CC1)NCCc1[nH]cnc12 | i | i | i | i | i | i | nt | nt | nt
Cc1ccc(S/C=C\C(=O)c2ccccc2)cc1 | i | i | i | i | 31 | i | nt | 48 | 33
Cc1ccc2cc(/C=C/C(=O)c3ccco3)c(Cl)nc2c1 | i | 64.3 | i | nt | 44.6 | i | i | 96.0 | 98.8
Cc1ccc(Cc2c(-c3ccco3)nc3ccc(C)cn23)cc1 | i | i | i | nt | 37.2 | i | nt | i | 34.2
CN(C(=O)c1ccc2c(c1)OCO2)C1CCS(=O)(=O)C1 (stereo not given) | i | i | i | i | i | i | nt | nt | nt
CCOC(=O)C1(C(=O)OCC)COC(=O)C1CN1Cc2cc3ccccc3nc2C1 (stereo not given) | i | 69.0 | i | nt | 46.3 | i | 74.4 | 29.2 | 88.6
COc1ccc(C(=O)N2CCOC2CNC(=O)C(=O)NCc2ccccn2)cc1 (stereo not given) | i | i | i | nt | i | i | nt | nt | nt
COc1ccc(C(=O)Nc2ccccc2C(N)=O)cc1 | i | i | i | i | i | i | nt | nt | nt
N#CCCN(C(=O)COC(=O)C1CCN(S(=O)(=O)c2ccc3c(c2)OCCO3)CC1)c1ccccc1 | i | i | i | i | i | i | nt | nt | nt
COc1ccc(C)c2sc(N(CCCN(C)C)C(=O)c3ccc4c(c3)OCCO4)nc12 | i | i | i | i | 23.4 | i | nt | i | i
CC(=O)c1cccc(Nc2ncnc3ccc(Br)cc23)c1 | i | i | i | i | i | i | nt | nt | nt
COc1ccc([N+](=O)[O-])c(C=CC(=O)c2ccccn2)c1 | i | 91.2 | i | nt | 52.9 | 101.3 | i | 97.8 | 101.3

Screening results deposited in PubChem BioAssay by several laboratories.
